Reference: PubChem BioAssay (NCATS)
Inconclusive results are not listed. Calls of active or inactive are those of the source. Unless noted, the call rests on the fitted dose curve; in most records, active means well fitted curve in the direction sought with a large enough effect; inconclusive means small, poorly fitted or top-dose-only effect, or another doubt; inactive means no such curve, though single readings can be large; an effect the other way counts as inactive or inconclusive.

Legend:
[1] = target: Luciferin 4-monooxygenase (Photinus pyralis) (UniProt P08659); test: Primary firefly luciferase (FLuc) qHTS assay for identification of artifact compounds. (AID 1845220); further: nearly all actives have a fitted effect of over 60% in size; further: potency means the concentration at half of the fitted maximal effect;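 on activity change, negative = inhibition: series mostly up to about 54 µM; plate controls were DMSO vehicle for no effect and no enzyme for full effect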
How it was run: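 qHTS, 15 min compound preincubation with substrate (10 uM luciferin, 10 uM ATP) at RT, then 10 nM FLuc; 5 min; luminescence; % inhibition vs no-enzyme/DMSO controls, 4-parameter Hill fit.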

[2] = Primary fluorescence-based thiol-reactive (MSTI) qHTS assay for identification of artifact compounds. (AID 1845221); further: nearly all actives have a fitted effect of over 65% in size; further: potency means the concentration at half of the fitted maximal effect;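 on activity change, negative = thiol reactive: series mostly up to about 54 µM; thiol-reactive compounds lower the probe fluorescence signal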
How it was run: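 Thiol-reactive compounds detected by quenching of 4 uM MSTI fluorescence (525/598 nm) after 1 h room-temperature dark incubation in PBS pH 7.4, 2% DMSO. qHTS titration; percent inhibition Hill-fitted against Acetyl-MSTI/MSTI controls.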

[3] = tested on: Nanoluciferase (engineered Oplophorus gracilirostris luciferase); test: Primary Nanoluciferase (NLuc) qHTS assay for identification of artifact compounds. (AID 1845222);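 further: series mostly up to about 54 µM; 0% = DMSO and -100% = no enzyme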
How it was run: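 Luminescence read-out of secreted NLuc in S16 cell conditioned medium (1:55); compounds tested with 15 min RT preincubation, then Nano-Glo substrate 1:100, 5 min. % inhibition vs no-enzyme and DMSO controls, 4-parameter Hill fit.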

[4] = Primary redox qHTS assay for identification of artifact compounds. (AID 1845223);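 further: 0% = DMSO and 100% = reference compound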
How it was run: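 Amplex Red (25 uM) and HRP (250 mU/mL) in HBSS, with compounds for 15 min, then 250 uM DTT for 30 min, room temperature, dark. Fluorescence 525/598 nm read; normalized to DMSO and 10 uM DA3003; Hill fit.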

[5] = qHTS drug screen for cell cycle checkpoint inhibitors in PARPi-resistant BRCA-mutant ovarian cancer cell lines. (AID 1963452; calls by dose curve); conditions: PEO1/OlaR viability, CellTiter-Glo luminescence, 96 h, stronger effect = lower value
How it was run: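 PEO1, PEO4 and PEO1/OlaR ovarian cancer cells, 600 per well, exposed 96 h at 37C to a dilution series. Viability read by CellTiter-Glo luminescence, normalized to DMSO and empty wells; activity summarized as Z-AUC.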

[6] = measured here: PEO1 parental Z-AUC

CO[C@H]1[C@H](O)[C@H](O[C@H]2CC[C@]3(C)C4CC[C@]5(C)[C@H](C6=CC(=O)OC6)CC[C@]5(O)C4CC[C@@H]3C2)O[C@@H](C)[C@@H]1O (stereo partly specified)
inactive: Potency [2] | outcome [3]
active: Potency [1] 7.38 µM

CC(N)Cc1c[nH]c2ccccc12 (stereo unspecified)
inactive: Potency [1] | Potency [2] | outcome [3] | outcome [4]

CC(CCc1ccc(O)cc1)O[C@@H]1O[C@H](CO[C@H]2OC[C@](O)(CO)[C@H]2O)[C@@H](O)[C@H](O)[C@H]1O (stereo partly specified)
inactive: Potency [1] | Potency [2] | outcome [3] | outcome [4]

CN1C(=O)N(c2ccc(C#N)c(C(F)(F)F)c2)C(=O)[C@]1(CO)c1ccccc1
inactive: Potency [1] | Potency [2] | outcome [3] | outcome [4]

CC[C@H]1CN2CC[C@H]1C[C@H]2[C@H](O)c1ccnc2ccc(OC)cc12
inactive: Potency [1] | Potency [2] | outcome [3] | outcome [4]

COC(=O)C1(C)CCC(=O)C2(C)c3c(O)cc(C(C)C)cc3C(O)C(OC(C)=O)C12 (stereo unspecified)
inactive: Potency [1] | Potency [2] | outcome [3] | outcome [4]

CCC(C)(OC(C)=O)C(=O)O[C@H]1[C@H](OC(C)=O)C[C@@H]2[C@@](C)([C@@H]3C[C@H]4C=CO[C@H]4O3)[C@H](C)C[C@H](OC(C)=O)[C@@]2(COC(C)=O)[C@@]12CO2 (stereo partly specified)
inactive: Potency [1] | Potency [2] | outcome [3] | outcome [4]

C/C=C(\C)C(=O)OC1CC2C(C)(C)OC(=O)CC(OC(C)=O)C2(C)C2CC(OC(=O)C(C)C)C3(C)C(c4ccoc4)CC4OC43C12C (stereo unspecified)
inactive: Potency [1] | Potency [2] | outcome [3] | outcome [4]

C[C@H](NC(=O)Cc1cc(F)cc(F)c1)C(=O)N[C@@H]1N=C(c2ccccc2)c2ccccc2N(C)C1=O
inactive: Potency [1] | Potency [2] | outcome [3] | outcome [4]

O=C(N1CCOCC1)N1CCN(c2ccc(Cl)cc2)CC1
inactive: Potency [1] | Potency [2] | outcome [3] | outcome [4]

COC(=O)N1CCN(C(=O)Cc2ccc(Cl)c(Cl)c2)[C@@H](CN2CCCC2)C1
inactive: Potency [1] | Potency [2] | outcome [3]

C=CC(C)(C)c1[nH]c2cccc3c2c1C[C@@H]1[C@@H]3[C@@H](OC(C)=O)[C@H](C)CN1C
inactive: Potency [1] | Potency [2] | outcome [3] | outcome [4]

C[C@]12CC[C@@H](O)C[C@H]1CC[C@@H]1[C@@H]2CC[C@]2(C)C(=O)CC[C@@H]12
inactive: Potency [1] | Potency [2] | outcome [3] | outcome [4]

CCN1C[C@]2(COC(=O)c3ccccc3N3C(=O)C[C@H](C)C3=O)CC[C@H](OC)[C@@]34[C@@H]5C[C@H]6[C@H](OC)[C@@H]5[C@](O)(C[C@@H]6OC)[C@](O)([C@@H](OC)[C@H]23)[C@@H]14
inactive: Potency [1] | Potency [2] | outcome [3] | outcome [4]

C/C=C(\C)C(=O)OC1C(C)OC(OC2C(C)OC(OC3CCC4(C)C(=CCC5C4CCC4(C)C(C(C)OC6OC(COC7OC(CO)C(O)C(O)C7O)C(O)C(O)C6O)CCC54O)C3)CC2OC)C(O)C1OC (stereo unspecified)
inactive: outcome [1] inactive [at 11.6 µM] | activity change, negative = thiol reactive [2] 16.4% [at 11.5 µM] | activity, negative = inhibition [3] 0% [at 11.6 µM] | redox activity (% of DA3003) [4] -7.77% [at 11.5 µM]

COc1cc(CCNCc2ccccc2O)c(OC)cc1C#N
inactive: Potency [1] | Potency [2] | outcome [3] | outcome [4]

CC(C)[C@@H](CN1CC[C@@](C)(c2cccc(O)c2)[C@@H](C)C1)NC(=O)[C@H]1Cc2ccc(O)cc2CN1
inactive: Potency [1] | Potency [2] | outcome [3] | outcome [4]

CCN1C[C@]2(OC(=O)c3ccccc3NC(C)=O)CC[C@H](OC)[C@@]34[C@@H]2C[C@@H]([C@@H]13)[C@@]1(O)C[C@H](OC)[C@H]2C[C@@H]4[C@]1(O)[C@H]2OC
inactive: Potency [1] | Potency [2] | outcome [3]

CC12CCC3C(CCC4(O)CC(O)CCC34C=O)C1(O)CCC2C1=CC(=O)OC1 (stereo unspecified)
inactive: Potency [1] | Potency [2] | outcome [3] | outcome [4]

COC1CC(OC2CCC3(C=O)C(CCC4C3CCC3(C)C(C5=CC(=O)OC5)CCC43O)C2)OC(C)C1OC1OC(CO)C(O)C(O)C1O (stereo unspecified)
inactive: Potency [1] | Potency [2] | outcome [3]

COC1CC(O[C@H]2CC[C@@]3(C)C(=CCC4C3C(O)[C@@H](O)[C@]3(C)[C@@H](C(C)=O)CC[C@]43O)C2)OC(C)C1OC1CC(OC)C(OC2OC(C)C(O)C(O)C2O)C(C)O1 (stereo partly specified)
inactive: outcome [1] inactive [at 11.6 µM] | activity change, negative = thiol reactive [2] 105% [at 11.5 µM] | activity, negative = inhibition [3] 4.68% [at 11.6 µM] | redox activity (% of DA3003) [4] 8.26% [at 11.5 µM]

Oc1ccc2c3c1O[C@H]1[C@H](N(CCCl)CCCl)CC[C@@]4(O)[C@@H](C2)N(CC2CC2)CC[C@]314
inactive: outcome [1] inactive [at 11.6 µM] | activity change, negative = thiol reactive [2] 7.36% [at 11.5 µM] | activity, negative = inhibition [3] 1.59% [at 11.6 µM] | redox activity (% of DA3003) [4] -0.579% [at 11.5 µM]

C1=C2CCCN[C@H]2[C@@H]2C[C@H]1[C@H]1CCCCN1C2
inactive: Potency [1] | Potency [2] | outcome [3] | outcome [4]

COC(=O)C1(C)CCC(O)C2(C)c3c(O)cc(C(C)C)cc3C(O)C(OC(C)=O)C12 (stereo unspecified)
inactive: Potency [1] | Potency [2] | outcome [3] | outcome [4]

C=C(C)[C@H]1O[C@H]2CC[C@@]3(C)[C@@](O)(CC[C@H]4[C@@H]5OC(C)(C)[C@H]6C[C@@H]7C(=C)Cc8c(Cl)cc9[nH]c(c5c9c8[C@@]76O)[C@@]43C)[C@]23O[C@@H]3[C@H]1O
active: Potency [2] 6.3 µM
inactive: Potency [1] | outcome [3] | outcome [4]

CN1CCCC1CCOC(c1cc2nccc(C(=O)O)c2[nH]1)c1ccccc1Cl (stereo unspecified)
inactive: Potency [1] | Potency [2] | outcome [3] | outcome [4]

C[C@H]1O[C@@H](O[C@H]2C[C@@H](O)[C@]3(CO)C4C(CC[C@]3(O)C2)[C@@]2(O)CC[C@H](C3=CC(=O)OC3)[C@@]2(C)C[C@H]4O)[C@@H](O)[C@@H](O)[C@H]1O (stereo partly specified)
inactive: Potency [1] | Potency [2] | outcome [3] | outcome [4]

COC1C(O)C(C)OC(OC2C(CO)O[C@@H](O[C@@H]3CC4CCC5C(CC[C@]6(C)[C@@H](C7=CC(=O)OC7)CC[C@]56O)[C@@]4(C)[C@H](O)C3)C(O)C2O)C1O (stereo partly specified)
inactive: Potency [1] | Potency [2] | outcome [3] | outcome [4]

CCCCCCn1c(=O)c(C(=O)Nc2ccc(C(=O)OCCC)cc2)c(O)c2ccccc21
inactive: activity change, negative = inhibition [1] 0.207% [at 11.6 µM] | activity change, negative = thiol reactive [2] -6.91% [at 11.5 µM] | activity, negative = inhibition [3] 1.06% [at 11.6 µM] | redox activity (% of DA3003) [4] -1.37% [at 11.5 µM]

CC(=O)OC1CC(O)C2(C)C(CC(OC(C)=O)C3(C)C2CCC2(C)C(c4ccoc4)C(=O)C4OC423)C1(C)C (stereo unspecified)
inactive: Potency [1] | Potency [2] | outcome [3]

CC(C)(C)c1cc(C(C)(C)C)c2c(c1)C(O)(C(F)(F)F)C(=O)O2 (stereo unspecified)
active: Potency [2] 9.47 µM
inactive: Potency [1] | outcome [3]

C[C@@](O)(COc1ccc(C#N)cc1)C(=O)Nc1ccc(C#N)c(C(F)(F)F)c1
inactive: Potency [1] | Potency [2] | outcome [3] | outcome [4]

CC(C)C1(OO)C=C2C(=O)CC3C(C)(C(=O)O)CCCC3(C)C2CC1 (stereo unspecified)
inactive: Potency [1] | Potency [2] | outcome [3] | outcome [4]

COc1ccccc1CN[C@H]1C2CCN(CC2)[C@H]1C(c1ccccc1)c1ccccc1
inactive: Potency [1] | Potency [2] | outcome [3] | outcome [4]

COC1=CC(=O)O[C@@H](CCc2ccccc2)C1
inactive: Potency [1] | Potency [2] | outcome [3] | outcome [4]

OC1(c2ccc(Cl)cc2)c2ccccc2C2=NCCN21 (stereo unspecified)
inactive: Potency [1] | Potency [2] | outcome [3] | outcome [4]

COC1CC(OC2CCC3(C)C(=CCC4C3CCC3(C)C(C(C)OC5OC(COC6OC(CO)C(O)C(O)C6O)C(O)C(O)C5O)CCC43O)C2)OC(C)C1OC1OC(C)C(O)C(OC)C1O (stereo unspecified)
inactive: outcome [1] inactive [at 11.6 µM] | activity change, negative = thiol reactive [2] 0.542% [at 11.5 µM] | activity, negative = inhibition [3] 2.42% [at 11.6 µM]

CN1[C@H]2C[C@H](OC(=O)[C@H](CO)c3ccccc3)C[C@@H]1[C@@H](O)C2
inactive: Potency [1] | Potency [2] | outcome [3] | outcome [4]

CC(=O)OC1CC(O)C(C)(C)C2CC(OC(C)=O)C3(C)C(CCC4(C)C(c5ccoc5)C(=O)C5OC543)C12C (stereo unspecified)
inactive: Potency [2] | outcome [3] | outcome [4]

COc1c(C(C)C)cc2c(c1O)[C@@]1(C(=O)O)CCCC(C)(C)C1CC2 (stereo partly specified)
inactive: Potency [1] | outcome [4]

Cc1cn(C[C@H](N)C(=O)O)c(=O)n(Cc2cc(-c3ccccc3)sc2C(=O)O)c1=O
inactive: Potency [2] | outcome [3] | outcome [4]

CCOc1ccccc1-n1c(C(C)N2CCN(C(=O)COc3ccc(Cl)cc3)CC2)nc2ccccc2c1=O (stereo unspecified)
inactive: Potency [1] | Potency [2] | outcome [3] | Z-AUC [5] 0.23
0.347: Z-AUC [5, 6]
-0.0275: Z-AUC ([5]; measured here: PEO4 Z-AUC)

CN(C(=O)Cc1ccccc1)C(CN1CCCC1)c1ccccc1 (stereo unspecified)
inactive: Potency [1] | Potency [2] | outcome [3] | outcome [4]

CC1=C2C[C@H]3[C@@H](CC=C4C[C@@H](O)CC[C@@]43C)[C@@H]2CC[C@]12O[C@@H]1C[C@H](C)CN[C@H]1[C@H]2C
-0.348: Z-AUC [5, 6]
inactive: Potency [1] | Potency [2] | outcome [3] | outcome [4] | Z-AUC [5] -0.41
-0.0838: Z-AUC ([5]; measured here: PEO4 Z-AUC)

C[C@@]12C[C@@H](c3ccoc3)OC(=O)C1CC[C@]1(C)[C@H]2[C@H]2C=C[C@]1(O)C(=O)O2 (stereo partly specified)
inactive: Potency [1] | Potency [2] | outcome [3] | outcome [4]

CN[C@H]1[C@H](O)[C@H](O[C@@H]2[C@@H](O)[C@H](O[C@H]3O[C@H]([C@H](C)O)[C@@H](O)[C@H](O)[C@H]3N)[C@@H](N)C[C@H]2N)OC[C@@]1(C)O
inactive: Potency [1] | Potency [2] | outcome [3] | outcome [4]

CN(C)CCc1c[nH]c2ccc(CN3CCN(C)S3(=O)=O)cc12
inactive: Potency [2] | outcome [3] | outcome [4]

C[C@@]1(C(=O)O)CC[C@]2(C)CC[C@]3(C)C4=CC(=O)c5cc(O)c(O)cc5[C@]4(C)CC[C@@]3(C)[C@@H]2C1
inactive: Potency [1] | outcome [3]

Cc1cccc(NC(=O)N[C@@H]2N=C(c3ccccc3)c3ccccc3N(C)C2=O)c1
inactive: Potency [1] | Potency [2] | outcome [4]
